This is a sample that favours compounds with a hit; in the whole collection about 3.5% have one here.
UGM FP inh: Mtb UDP-galactopyranose mutase inhibition | P9WIQ1 | purified UGM, fluorescence polarization probe displacement | inhibition, % at 10 µM | 320,000 tested, 0.06% active | AID 504406; in the data active means inhibition above about 10%, passing the limit was not always enough
Target sequence (P9WIQ1 whole entry, looked up): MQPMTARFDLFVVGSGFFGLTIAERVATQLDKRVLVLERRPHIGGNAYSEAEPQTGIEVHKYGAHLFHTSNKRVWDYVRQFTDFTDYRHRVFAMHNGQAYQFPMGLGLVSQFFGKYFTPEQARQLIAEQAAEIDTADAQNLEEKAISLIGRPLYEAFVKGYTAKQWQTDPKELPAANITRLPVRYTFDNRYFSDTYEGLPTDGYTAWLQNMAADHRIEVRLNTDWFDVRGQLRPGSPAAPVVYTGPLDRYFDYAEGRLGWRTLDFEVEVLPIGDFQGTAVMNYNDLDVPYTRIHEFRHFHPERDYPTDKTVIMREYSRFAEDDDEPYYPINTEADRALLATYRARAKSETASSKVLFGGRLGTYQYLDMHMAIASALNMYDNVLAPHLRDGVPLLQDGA
GDH-TPI counter-1: GDH-TPI coupled enzyme inhibition counter-screen. inhibition, % at 4.8 µM. GDH-TPI coupled enzyme counterscreen, NADH absorbance. 360,000 tested, 1.2% active; in the data active means inhibition above about 30%;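 further: 0% = DMSO wells and 100% = wells lacking the enzyme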
Mtb FBA inh: Mtb fructose-bisphosphate aldolase inhibition; 360,000 tested, 2.3% active; inhibition, % at 1 µM; purified M. tuberculosis FBA, fluorescence read-out; P9WQA3;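 further: 0% = vehicle and 100% = reference inhibitor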
Rv3671c inh: Rv3671c (M. tuberculosis) protease inhibition; 320,000 tested, 0.048% active; inhibition, % at 5.96 µM; P9WHR9; in the data active means inhibition above about 38%;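 further: extracellular domain of Rv3671c used as enzyme; 0% = enzyme with DMSO and 100% = no enzyme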
Mtb FBA inh conf: Mtb FBA inhibition, confirmed; purified M. tuberculosis FBA, fluorescence read-out; inhibition, % at 1 µM; AID 651616; shares compounds with Mtb FBA inh; 5,600 tested, 78% active;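 further: 0% = vehicle wells and 100% = reference inhibitor wells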
GDH-TPI counter-2: GDH-TPI inhibition counter-screen for FBA inhibitors; 5,600 tested, 81% active; shares compounds with Mtb FBA inh; inhibition, % at 1 µM; GDH-TPI coupled enzyme counterscreen, fluorescence; in the data active means inhibition above about 10%
* hit, by the source's call; . = not tested or not shown; + = active, no number. Unless noted, no stated cut-off is given here; in the data, active means inhibition above about 27%; inactive means the rest.

SMILES	UGM FP inh	GDH-TPI counter-1	Mtb FBA inh	Rv3671c inh	Mtb FBA inh conf	GDH-TPI counter-2
COc1ccc(-c2ccc(-c3nc4ccc(C)cn4c3NC3CCCCC3)cc2OC)cc1	-4	19	54*	2	+	185*
COCCCNC(=S)NCCNc1nc2cc(C)cc(C)c2cc1C#N	-1	2	21	6	.	.
c1ccc(COc2ccc(-c3cc4nc(NCCOc5ccccc5)ccn4n3)cc2)cc1	.	29	11	.	.	.
CCOC(=O)Cn1nc(C)n(-c2ccccc2)c1=O	-3	10	0	-7	.	.
Cc1cc(C)cc(NC(=O)Nc2c(Br)cnn2C)c1	-2	9	3	-4	.	.
Cc1ccc(CN2CCC(C(=O)c3ccc(F)cc3)CC2)cc1	.	5	0	.	.	.
CC(C)(C)N(Cc1ccc2c(c1)OCO2)C(=O)/C=C\S(=O)c1ccccc1 (configuration not stated)	.	10	-1	.	.	.
CC(=O)c1ccc(-c2ccc(C(=O)N(C)Cc3nc4ccccc4c(=O)[nH]3)o2)cc1	-2	17	89*	-7	4	-4
Cc1nc2nc(-c3ccccc3)cn2nc1C	1	13	20	-8	.	.
O=c1[nH]c2ccc(Cl)cc2c(O)c1Cc1ccccc1	4	12	35*	-8	+	193*
CC(=O)Cc1nnn(-c2cc(C)on2)n1	3	.	.	8	.	.
C=CCn1c(O)c(N=Nc2ccccc2C)c2ccccc21	0	.	.	1	.	.
COc1ccccc1NC(=O)CSc1nc2c(sc3ccccc32)c(=O)n1CCN(C)C	1	22	51*	-6	76*	60*
CCOC(=O)Cc1cc(=O)n2[nH]cc(-c3ccc(Cl)cc3)c2n1	6	6	21	-25	.	.
COc1cc(CN2C(=S)NC(C)(C)CC2(C)O)cc(OC)c1 (configuration not stated)	-1	8	-4	6	.	.
O=C1Nc2ccc(S(=O)(=O)N(CCO)CCO)c3cccc1c23	1	8	32*	.	0	-5
O=C(c1ccc2c(c1)OCCO2)C1CCN(C(=O)Nc2ccccc2F)CC1	-4	2	29*	-5	71*	62*
CCOC(=O)c1c(C)nc2ncccn12	1	17	75*	1	37*	38*
COC(=O)C1=C(C)N(C)C(C)=C(C(=O)OC)C1c1ccc(C(=O)OC)cc1	-1	5	-2	8	.	.
N#Cc1cc2cc3c(cc2nc1NCCNC(=S)NCCCN1CCOCC1)OCO3	2	-3	69*	0	133*	111*
CC(C)c1cc(NCCCN2CCOCC2)n2c(nc3ccccc32)c1C#N	0	6	51*	-14	169*	129*
O=c1oc(-c2cccnc2)nc2ccccc12	2	1	5	2	.	.
CN(C)c1cc(NC(=O)CN2CCCC2)c2ccccc2n1	-1	4	17	-2	.	.
NC(=O)c1ccc(-c2ncc(-c3ccccc3)o2)cc1	3	20	.	-10	.	.
CNc1oc(-c2ccco2)nc1C#N	-1	9	68*	8	46*	45*
SMILES	UGM FP inh	GDH-TPI counter-1	Mtb FBA inh	Rv3671c inh	Mtb FBA inh conf	GDH-TPI counter-2
O=C(NCCN1CCOCC1)c1cc(-c2ccccc2)nc2ccccc12	.	12	0	.	.	.
CC1=C(C(=O)OC(C)C)C(c2cccnc2)C2=C(CC(C)(C)CC2=O)N1 (configuration not stated)	1	13	79*	-8	31*	38*
Cc1ccn2cc(-c3cnoc3C)nc2c1	-3	-8	31*	2	15	0
COc1ccc(/C=C2\SC(=S)N(CCC(=O)Nc3cccc(C(=O)O)c3)C2=O)cc1	0	7	0	1	.	.
O=[N+]([O-])c1ccc(C[n+]2cccc3ccccc32)cc1	0	13	-4	12	.	.
Cc1cccn2c(=O)c3cc(C(=O)NCCCn4ccnc4)n(C)c3nc12	0	12	59*	-7	77*	53*
CC1(C)Oc2ccc3ccc(=O)oc3c2[C@H](O)[C@H]1O	1	18	58*	-3	69*	59*
Cc1cc(F)ccc1C(O)c1ncc(-c2cccc3ccccc23)[nH]1 (configuration not stated)	.	13	31*	.	-3	-5
O=C(O)c1cccc(-n2nc(-c3ccc(Cl)c([N+](=O)[O-])c3)c3ccccc3c2=O)c1	-1	2	-3	-1	.	.
O=C1c2ccccc2NC(c2cccc(O)c2)N1Cc1ccco1 (configuration not stated)	3	1	60*	-7	107*	70*
O=C(CN1CCOCC1)Nc1c2c(nc3ccccc13)N(Cc1ccccc1)CC2	4	8	44*	0	60*	51*
COc1cc(N(C)C)c([N+](=O)[O-])cc1C(=O)N1CCOCC1	-2	-3	-5	9	.	.
COc1cc(-c2nc(CCNC(=O)c3ccco3)cs2)cc(OC)c1OC	-1	-1	37*	0	139*	112*
Cn1nc(-c2ccc(Cl)cc2)c2cc(C(=O)N3CCOCC3)sc21	2	19	4	-7	.	.
C/C=C/C(=O)OCC(=O)Nc1cccc(S(=O)(=O)NC2=NCCCCC2)c1	0	0	2	-1	.	.
CC1(C)O[C@@H]2[C@H](O1)[C@@H](CO)O[C@H]2n1ccc(=O)[nH]c1=O	2	-4	3	8	.	.
CN(CC(=O)O)Cc1oc(CO)cc(=O)c1O	.	7	1	.	.	.
CC(C)CN(C(=O)C1CCCO1)c1c(N)n(CC(C)C)c(=O)[nH]c1=O (configuration not stated)	.	-2	-2	.	.	.
CCC(=O)Oc1ccc2oc(=O)cc(C)c2c1	0	-1	1	-1	.	.
Nc1nnc(-c2ccc(Cl)cc2)o1	2	2	9	-5	.	.
CCCCNC(=O)COC(=O)CCC(=O)c1ccc(Cl)cc1	-1	3	2	-6	.	.
COc1ccc(CNc2nc(C)cc(C)c2C#N)cc1	-1	19	29*	-4	40*	26*
COc1ccc(-c2ccc(C(=O)C3CC3)cc2)cc1	-1	3	60*	-1	52*	44*
N#Cc1c(N)n(-c2cccc(O)c2)c2nc3ccccc3nc12	0	20	84*	-2	+	+
